Rows were chosen to be rich in hits. Some 2.3% of all compounds tested hit in one or more screens of this group.
MEKK3 PB1 HTS: modulators of MEKK3-MEK5 PB1 binding, primary screen, biochemical, wildtype MEKK3, multiplex bead flow cytometry, Alexa488-MEK5 | 1.4% of 290,000 active | binding response (% of control), % at 10 µM | bead-based flow cytometry, Alexa488-MEK5 binding to MEKK3; actives lie on both sides; 0 = blocked by unlabeled MEK5, 100 = vehicle | Mitogen-activated protein kinase kinase kinase 3 (Homo sapiens), Q99759;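 active = binding response more than 3 SD above or below the average of its plate-row segment, actives on both sides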;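 also: Alexa488 bead fluorescence after subtracting the streptavidin-only scavenger bead signal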
MEKK2 WT-MEK5: modulators of MEK5 binding to wildtype MEKK2, primary screen, biochemical, multiplex bead flow cytometry, Alexa488-MEK5; Mitogen-activated protein kinase kinase kinase 2 (Homo sapiens), Q9Y2U5; binding response (% of control), % at 10 µM; AID 1531, 2009; Alexa488-MEK5 binding to MEKK2 WT; actives lie on both sides; 1.1% of 290,000 active; in the data active = binding response below about 67% or above about 130%
UBC13 polyUb: UBC13 polyubiquitin chain formation inhibitors, primary screen, biochemical, TR-FRET, uHTS; 0.47% of 330,000 active; Ubiquitin-conjugating enzyme E2 N (Homo sapiens), P61088; AID 485273, 2010; inhibition, % at 20 µM; in the data active = inhibition above about 45%, passing the limit was not always enough
Target sequence (P61088 whole entry, looked up): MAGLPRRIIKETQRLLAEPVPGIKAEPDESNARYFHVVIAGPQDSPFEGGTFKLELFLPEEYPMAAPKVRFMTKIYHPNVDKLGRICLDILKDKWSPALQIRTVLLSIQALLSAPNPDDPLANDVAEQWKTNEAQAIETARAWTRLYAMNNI
MEKK2mut PB1 HTS: MEK5 binding signal on mutant MEKK2 PB1, primary screen, biochemical, multiplex bead flow cytometry, Alexa488-MEK5 | percent response, % at 10 µM | Alexa488-MEK5 binding to MEKK2 mutant | 0.35% of 290,000 active; in the data active = percent response above about 24%, passing the limit was not always enough
MEKK2wt confirm: modulators of MEK5 binding to wildtype MEKK2, confirmation, biochemical, single concentration, multiplex bead flow cytometry | shares compounds with MEKK3 PB1 HTS | Alexa488-MEK5 binding to MEKK2 WT; actives lie on both sides | binding response (% of control), % at 10 µM | 2.4% of 5,900 active | AID 1892, 2009; in the data active = binding response below about 16% or above about 210%; inactive = in between
MEKK2mut confirm: mutant MEKK2 PB1-MEK5 binding signal retest – biochemical, single concentration, multiplex bead flow cytometry, confirmation; shares compounds with MEKK3 PB1 HTS; Alexa488-MEK5 binding to MEKK2 mutant; percent response, % at 10 µM; 2% of 5,900 active; AID 1893, 2009; in the data active = percent response mostly above about 71%, no sharp cut-off; inactive = mostly below about 38%;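 also: higher means compound restores mutant binding toward wildtype level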
MEKK3 confirm: MEKK3 wild-type PB1 binding to MEK5, inhibitors, confirmation, biochemical, bead multiplex flow cytometry, single concentration, wildtype; shares compounds with MEKK3 PB1 HTS; 1.8% of 5,900 active; Alexa488-MEK5 binding to MEKK3; hits give low values; binding response (% of control), % at 10 µM;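 active = binding response below 72% of control, or above a set upper limit, though filed actives all read lower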;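 also: lower values mean stronger disruption of MEK5 binding to MEKK3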
Of the large screens only hits and unclear results are named; the others gave an inactive call (follow-up assays come after a bar, where shown); ! = a repeat was not active; [ ] = remark or other dose.

O=C(CCl)Nc1ccccc1C(=O)Nc1ccc2c(c1)OCO2	none
CN(C#N)c1nc(Cl)nc(Nc2cccc(Cl)c2)n1	MEKK3 PB1 HTS 144 | MEKK2wt confirm inactive | MEKK2mut confirm inactive | MEKK3 confirm inactive
CC1=N/C(=C\c2ccc([N+](=O)[O-])cc2)C(=O)N1c1ccc(Br)c(C)c1	MEKK3 PB1 HTS 82[inhibitor], MEKK2 WT-MEK5 -2.0 | MEKK2wt confirm inactive | MEKK2mut confirm inactive | MEKK3 confirm inactive
COc1ccc(-c2csc(N(CCCN(C)C)C(=O)c3ccc(Br)cc3)n2)cc1	MEKK2 WT-MEK5 142 | MEKK2wt confirm inactive | MEKK2mut confirm inactive | MEKK3 confirm inactive
Cc1ccccc1/C=N/Nc1nc2ccccc2[nH]1	none
N#Cc1cccc(CN2CCC(=O)N([C@H](CO)Cc3ccccc3)CC2)c1	none
O=C(O)C(c1ccccc1)N1C(=O)/C(=C\c2ccc(-c3ccccc3Cl)o2)SC1=S (configuration not stated)	none
N#C/C(=C\c1ccccc1OCc1ccc(C(=O)O)cc1)c1ccccc1	MEKK3 PB1 HTS 50.0[inhibitor] | MEKK2wt confirm inactive | MEKK2mut confirm inactive | MEKK3 confirm inactive
Oc1c(C(c2cccs2)N2CCOCC2)sc2ncnn12 (configuration not stated)	none
COc1ccc2c3c([nH]c2c1)C(C)N(C(C)=O)CC3 (configuration not stated)	none
CCCCn1c(N)c(N(CCOC)C(=O)CCCc2nc3ccccc3c(=O)[nH]2)c(=O)[nH]c1=O	none (no result: MEKK3 PB1 HTS, MEKK2 WT-MEK5, MEKK2mut PB1 HTS)
Cc1[nH]c2ccccc2c1/C=N/Nc1nc2ccccc2[nH]1	MEKK2 WT-MEK5 140 | MEKK2wt confirm inactive | MEKK2mut confirm inactive | MEKK3 confirm inactive
C#CCn1cc(C=C2C(=O)c3ccccc3C2=O)c2ccccc21	MEKK3 PB1 HTS 36[inhibitor] (no result: UBC13 polyUb) | MEKK2wt confirm inactive | MEKK2mut confirm inactive | MEKK3 confirm inactive
Cc1ccnc2nc(C(=O)OCC(=O)NCCc3ccc(Cl)cc3)nn12	MEKK3 PB1 HTS 135.0 | MEKK2wt confirm inactive | MEKK2mut confirm inactive | MEKK3 confirm 62.0
Cc1cccc(CC(=O)N2CCC(n3nccc3NC(=O)C3CC3)CC2)c1	none
CN1CCC(=O)N([C@H](CSc2ccccc2)Cc2ccccc2)CC1	none
COc1ccc(Cl)cc1NC(=O)NCC1CCN(C(=O)OC(C)(C)C)CC1	MEKK3 PB1 HTS 128 | MEKK2wt confirm inactive | MEKK2mut confirm inactive | MEKK3 confirm inactive
CC(C)CN(C(=O)COC(=O)C(C)N1C(=O)c2ccccc2C1=O)c1c(N)n(Cc2ccccc2)c(=O)[nH]c1=O (configuration not stated)	none (no result: MEKK3 PB1 HTS, MEKK2 WT-MEK5, MEKK2mut PB1 HTS)
COC(=O)CCC(=O)N1CCCC(N2CCN(c3cccc(C(F)(F)F)c3)CC2)C1 (configuration not stated)	MEKK3 PB1 HTS 37[inhibitor], MEKK2 WT-MEK5 19[inhibitor] | MEKK2wt confirm inactive | MEKK2mut confirm inactive | MEKK3 confirm inactive
COc1cc(/C=N/NC(=O)c2cc3ccccc3cc2O)ccc1OCCN1CCCCC1	MEKK2 WT-MEK5 229 | MEKK2wt confirm 207 | MEKK2mut confirm 82 | MEKK3 confirm inactive
Cc1cccc2cc(CN(CCN3CCOCC3)C(=O)Nc3ccccc3F)c(=O)[nH]c12	MEKK3 PB1 HTS 132 | MEKK2wt confirm inactive | MEKK2mut confirm inactive | MEKK3 confirm inactive
CCNC(=S)N1CCN(S(=O)(=O)c2cccc(C(F)(F)F)c2)CC1	MEKK3 PB1 HTS 151 | MEKK2wt confirm inactive | MEKK2mut confirm inactive | MEKK3 confirm inactive
COc1ccccc1C(CCNCc1ccc(N(C)C)cc1)c1ccc(OC(C)C)cc1 (configuration not stated)	MEKK2 WT-MEK5 229, MEKK2mut PB1 HTS 61 | MEKK2wt confirm inactive | MEKK2mut confirm inactive | MEKK3 confirm inactive
COC(=O)[C@@]12CCCCN1[C@H](c1ccc(-c3cc(C(C)=O)cs3)cc1)[C@H]1C(=O)N(C)C(=O)[C@H]12	none (no result: MEKK3 PB1 HTS, MEKK2 WT-MEK5, MEKK2mut PB1 HTS)
CN(Cc1cccc(F)c1)C(=O)c1ccc(S(=O)(=O)N2CCCCCC2)cc1	none (no result: MEKK3 PB1 HTS, MEKK2 WT-MEK5, MEKK2mut PB1 HTS)
CC(=O)c1cccc(NC2c3ccccc3C(=O)N2Cc2ccco2)c1 (configuration not stated)	MEKK3 PB1 HTS 134 | MEKK2wt confirm inactive | MEKK2mut confirm inactive | MEKK3 confirm inactive
CCCCn1c(N)c(N(CC(C)C)C(=O)CSC(C)C(=O)Nc2cc(C)on2)c(=O)[nH]c1=O (configuration not stated)	none (no result: MEKK3 PB1 HTS, MEKK2 WT-MEK5, MEKK2mut PB1 HTS)
O=C(NC1CC1)C1CC(=O)N(c2ccc(F)cc2)C1 (configuration not stated)	none
COc1ccc(CCNS(=O)(=O)CC23CCC(CC2=O)C3(C)C)cc1OC (configuration not stated)	MEKK2mut PB1 HTS 29 | MEKK2wt confirm inactive | MEKK2mut confirm inactive | MEKK3 confirm inactive
CC(C)C(=O)NNC(=O)CSc1nc(C2CCCCC2)nc2ccccc12	MEKK3 PB1 HTS 140 | MEKK2wt confirm inactive | MEKK2mut confirm inactive | MEKK3 confirm inactive
O=C1CC(c2ccsc2)Sc2ccccc2N1 (configuration not stated)	none
Cc1nc(CN2CCOCC2)cc(=O)[nH]1	MEKK3 PB1 HTS 2.0[inhibitor], MEKK2 WT-MEK5 2.0[inhibitor] | MEKK2wt confirm inactive | MEKK2mut confirm inactive | MEKK3 confirm inactive
Cc1cc(=O)n2nc(N3CCCC(C(=O)Nc4ccc(C)c(C)c4)C3)sc2n1 (configuration not stated)	none
COc1ccccc1C(=O)NCCC(=O)OCC(=O)Nc1ccc(S(N)(=O)=O)cc1	none (no result: MEKK3 PB1 HTS, MEKK2 WT-MEK5, MEKK2mut PB1 HTS)
Clc1ccccc1CN1CCc2sccc2C1	MEKK3 PB1 HTS 70[inhibitor], MEKK2 WT-MEK5 0.0![inhibitor] | MEKK2wt confirm inactive | MEKK2mut confirm inactive | MEKK3 confirm inactive
O=C(O)CCC(=O)c1ccc(-c2ccccc2)cc1	MEKK3 PB1 HTS 67.0[inhibitor], MEKK2 WT-MEK5 32.0[inhibitor] | MEKK2wt confirm inactive | MEKK2mut confirm inactive | MEKK3 confirm inactive
O=C(Nc1ccc(Cl)cc1F)c1ccc2c(c1)C(=O)N(Cc1ccncc1)C2=O	none (no result: MEKK3 PB1 HTS, MEKK2 WT-MEK5, MEKK2mut PB1 HTS)
Cc1ccc(-n2[nH]c(C)c(CCC#N)c2=O)cc1	none
COc1ccccc1CN1CCC(CNS(=O)(=O)c2cc(-c3cc(C)no3)ccc2C)CC1	none
COc1ccc(-c2nn(-c3ccccc3C)cc2CNCCc2cnc[nH]2)cc1F	MEKK2 WT-MEK5 149.0 | MEKK2wt confirm inactive | MEKK2mut confirm inactive | MEKK3 confirm inactive
CCn1nnnc1NCc1c(OC)ccc2ccccc12	none
CCCS(=O)(=O)N1CCC(C(=O)NCCC(C)C)CC1	none
COc1ccc(S(=O)(=O)N2CCOCC2)cc1NC(=O)c1sccc1C	none (no result: MEKK3 PB1 HTS, MEKK2 WT-MEK5, MEKK2mut PB1 HTS)
CNc1oc(-c2ccccc2)nc1S(=O)(=O)c1ccc(C)cc1	none
CCCCN(CC)CCCNC(=O)c1cc2c(-c3ccc(OC)c(OC)c3)nn(C)c2s1	MEKK2 WT-MEK5 135 | MEKK2wt confirm inactive | MEKK2mut confirm inactive | MEKK3 confirm inactive
